5 compounds from PubChem BioAssay can be followed below.

Active and inactive are the calls of the source. Unless noted, how the calls were made is not given here.

Experiment [1] can be described thus: anti-His antibody binders, primary screen, artefact control for SMM control protein annotation, biochemical, small-molecule microarray, 635 nm fluorescence (AID 1128).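 Further: score merges feature fluorescence with signal-to-noise for each printed compound spot.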 The conditions noted are these: anti-His Alexa647 antibody binding, higher = more signal.
The test system of experiment [2] is Human papillomavirus type 1a E7 protein (residues 1-88). The experiment can be described thus: HPV1a E7 small-molecule binders, primary screen, biochemical, small-molecule microarray, residues 1-88, 635 nm (AID 1129). The conditions noted are these: small-molecule microarray binding, fluorescence 635 nm; higher = more signal.
Experiment [3] addresses Focal adhesion kinase 1 (Homo sapiens) (UniProt Q05397). The experiment can be described thus: small-molecule microarray binders of FAK, primary screen, biochemical, 635/667 nm fluorescence, BSA, DTT (AID 1130).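 Further: composite of spot emission at 667 nm and signal to noise over triplicate slides.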 The conditions noted are these: PTK2 binding, 635 nm fluorescence, higher = more signal.
For experiment [4], the system named is Fibrinogen (Alexa647-labelled). The experiment is described as follows: fibrinogen binders on compound microarrays, profiling panel, artefact control for SMM control-protein annotation, biochemical, small-molecule microarray, 635/667 nm fluorescence (AID 1131).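 Further: z-score merges 667 nm fluorescence with per-spot signal-to-noise over triplicate slides.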 The note with it: fibrinogen-A647 binding fluorescence, higher = more signal.
For experiment [5], the target named is Follistatin (Homo sapiens) (UniProt P19883). The experiment can be described thus: follistatin binders on small-molecule microarrays, primary screen, biochemical, small-molecule microarray, 635/667 nm fluorescence (AID 1132). The conditions noted are these: FST binding, 635 nm fluorescence, higher = more signal.
Chain of Follistatin (Homo sapiens) (P19883 whole entry, looked up): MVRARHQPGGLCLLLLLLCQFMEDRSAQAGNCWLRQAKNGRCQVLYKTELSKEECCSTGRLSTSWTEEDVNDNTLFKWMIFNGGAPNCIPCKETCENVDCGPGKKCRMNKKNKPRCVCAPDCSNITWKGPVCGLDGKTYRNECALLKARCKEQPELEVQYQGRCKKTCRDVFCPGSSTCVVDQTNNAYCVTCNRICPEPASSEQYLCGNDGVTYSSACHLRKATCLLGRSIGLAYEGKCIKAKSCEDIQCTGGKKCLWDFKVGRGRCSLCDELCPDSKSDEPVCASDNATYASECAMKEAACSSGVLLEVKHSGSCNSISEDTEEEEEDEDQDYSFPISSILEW
Experiment [6] addresses Fibroblast growth factor 2 (Homo sapiens) (UniProt P09038). The experiment can be described thus: FGF2 binders on small-molecule microarrays, primary screen, biochemical, small-molecule microarray, 635/667 nm fluorescence (AID 1133). The note with it: small-molecule microarray binding, FGF2, fluorescence 635/667; higher = more signal.
A short description of experiment [7]: mitochondrial membrane potential change in A549 cells, profiling panel, cell-based, JC-1 fluorescence, basal, 24 h, 100 nL (AID 1138).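 Further: A549 lung adenocarcinoma cells under basal conditions with no added stimulus; test concentration not given here.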 The note with it: higher = more signal.
Another experiment relates to Lefty1. The experiment can be described thus: Lefty1 binders on small-molecule microarrays, primary screen, biochemical, small-molecule microarray, 635/667 nm fluorescence (AID 1139). The note with it: small-molecule microarray binding, fluorescence 635/667; higher = more signal.
The test system of experiment [8] is wheat germ agglutinin (Triticum aestivum), Alexa647-labelled. The experiment is described as follows: wheat germ agglutinin binders on compound microarrays, profiling panel, artefact control for SMM control-protein annotation, biochemical, small-molecule microarray, 635/667 nm fluorescence (AID 1140).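 Further: score merges 667 nm feature emission with signal to noise over triplicate slides.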 The conditions noted are these: WGA-A647 binding, 635 nm fluorescence, higher = more signal.

For experiment [9], the target named is Luciferin 4-monooxygenase (Photinus pyralis) (UniProt P08659). The experiment is described as follows: firefly luciferase enzyme inhibitors, primary screen, biochemical, luminescence, purified enzyme, 2006 set (AID 1141).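 Further: cell-free assay with purified firefly luciferase at 100 ng per well in PBS; test concentration not given here.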 The note with it: SteadyGlo luminescence, 30 min, higher = more signal, called active from +8 up or from −8 down.
Chain of Luciferin 4-monooxygenase (Photinus pyralis) (P08659 whole entry, looked up): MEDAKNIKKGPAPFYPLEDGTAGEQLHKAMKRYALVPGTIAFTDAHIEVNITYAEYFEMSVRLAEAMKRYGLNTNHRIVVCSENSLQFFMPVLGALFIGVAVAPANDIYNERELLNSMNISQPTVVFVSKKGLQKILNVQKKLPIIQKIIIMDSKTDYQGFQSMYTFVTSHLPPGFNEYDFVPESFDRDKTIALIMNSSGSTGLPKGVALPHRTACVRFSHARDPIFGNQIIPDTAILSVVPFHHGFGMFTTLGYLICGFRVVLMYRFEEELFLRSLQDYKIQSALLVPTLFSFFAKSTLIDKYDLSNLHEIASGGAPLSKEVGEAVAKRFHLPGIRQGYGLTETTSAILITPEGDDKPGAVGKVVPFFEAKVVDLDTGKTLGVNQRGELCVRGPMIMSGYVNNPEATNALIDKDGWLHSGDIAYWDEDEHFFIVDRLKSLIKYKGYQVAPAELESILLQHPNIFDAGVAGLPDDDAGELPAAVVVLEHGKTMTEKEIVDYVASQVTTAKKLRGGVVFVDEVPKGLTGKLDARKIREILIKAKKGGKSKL
The test system of experiment [10] is Wnt5a (protein binding on small-molecule microarray). The experiment can be described thus: Wnt5a binders on small-molecule microarray, primary screen, biophysical, 635/667 nm fluorescence (AID 1142).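 Further: fluorescence read at 667 nm with signal to noise per printed feature.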 The note with it: 635 nm fluorescence, higher = more signal.
Experiment [11] can be described thus: cell viability in Huh7 cells, primary screen, cytotoxicity control for HCV replication inhibitor project, CellTiter-Glo luminescence, basal, 48 h (AID 1143).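 Further: Huh7 hepatoma cells carrying a hepatitis C replication reporter with no stimulus; test concentration not given here.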 The conditions noted are these: Huh7 HCV replicon, higher = more signal, called active from +8 up or from −8 down. For orientation: ATP-based viability assays read luminescence as a measure of living cells.

The nature of experiment [12]: P. aeruginosa biofilm formation inhibitors, primary screen, PAO1 strain, BacTiter-Glo luminescence, LB-PBS (AID 1144). The conditions noted are these: 12 h, higher = more signal.
The nature of experiment [13]: CREB reporter modulators without forskolin, primary screen, cell-based, PC12, CRE-LacZ reporter, unstimulated (AID 1145). The note with it: no forskolin, luminescence, 4.5 h, higher = more signal, called active from +8 up or from −8 down.
A short description of experiment [14]: CREB reporter modulators under forskolin, primary screen, cell-based, PC12, CRE-LacZ reporter, forskolin-stimulated (AID 1146).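 Further: PC12 cells with 6xCRE LacZ reporter stimulated by forskolin 10 µM; beta-galactosidase reporter signal reflecting CREB driven transcription.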 The note with it: luminescence, 4.5 h, higher = more signal, called active from +8 up or from −8 down.
The target in experiment [15] is Streptavidin (Streptomyces avidinii) (UniProt P22629). The experiment can be described thus: streptavidin binders on small-molecule microarray, primary screen, artefact control for SMM compound annotation, biophysical, 635/667 nm fluorescence (AID 1147).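 Further: signal reflects streptavidin binding to arrayed compounds as a control protein.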 The note with it: streptavidin binding, higher = more signal.
Chain of Streptavidin (Streptomyces avidinii) (P22629 whole entry, looked up): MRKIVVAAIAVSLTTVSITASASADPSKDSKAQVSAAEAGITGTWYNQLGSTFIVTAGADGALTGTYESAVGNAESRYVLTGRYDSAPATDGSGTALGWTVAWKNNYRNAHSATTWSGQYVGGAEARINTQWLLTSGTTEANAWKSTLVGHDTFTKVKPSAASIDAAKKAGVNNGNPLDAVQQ
Experiment [16] is described as follows: small-molecule binders of probe aInhba, primary screen, biochemical, small-molecule microarray, 635/667 nm fluorescence (AID 1148).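 Further: score merges 667nm spot fluorescence with signal-to-noise for antibody binding to printed compounds.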 The note with it: higher = more signal.
The target of experiment [17] is Torsin-1A (Homo sapiens) (UniProt O14656). The experiment is described as follows: torsin A binders from cell lysate, primary screen, small-molecule microarray, wild-type, 635/667 nm (AID 1149). The conditions noted are these: COS7 hTOR1A-WT lysate, 635 nm fluorescence, higher = more signal.
Chain of Torsin-1A (Homo sapiens) (O14656 whole entry, looked up): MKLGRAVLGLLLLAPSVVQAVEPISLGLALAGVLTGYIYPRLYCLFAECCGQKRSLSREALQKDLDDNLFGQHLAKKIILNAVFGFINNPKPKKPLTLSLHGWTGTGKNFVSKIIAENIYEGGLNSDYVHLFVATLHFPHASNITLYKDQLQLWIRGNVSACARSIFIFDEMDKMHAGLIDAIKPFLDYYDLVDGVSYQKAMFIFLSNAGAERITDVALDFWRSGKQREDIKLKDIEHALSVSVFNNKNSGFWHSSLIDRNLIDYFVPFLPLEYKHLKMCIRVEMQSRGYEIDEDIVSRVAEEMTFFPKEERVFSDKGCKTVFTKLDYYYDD
For experiment [18] the target is unchanged. The experiment can be described thus: small-molecule binders of mutant TOR1A in lysate, primary screen, cell lysate, small-molecule microarray, COS7 lysate, 635/667 nm fluorescence (AID 1150).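 Further: score pools 667 nm emission and signal to noise measuring lysate protein binding.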 The note with it: COS7 hTOR1A mutant lysate, 635 nm fluorescence, higher = more signal.
Experiment [19] relates to Sonic hedgehog protein (Shh). The experiment is described as follows: small-molecule binders of Shh protein, primary screen, biochemical, small-molecule microarray, 635/667 nm fluorescence (AID 1151).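 Further: Shh protein binding to compounds spotted on small-molecule microarray slides; score combines spot fluorescence intensity with signal-to-noise across triplicate slides.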 The note with it: small-molecule microarray binding, 635 nm fluorescence; higher = more signal.

Chain of Focal adhesion kinase 1 (Homo sapiens) (Q05397 whole entry, looked up): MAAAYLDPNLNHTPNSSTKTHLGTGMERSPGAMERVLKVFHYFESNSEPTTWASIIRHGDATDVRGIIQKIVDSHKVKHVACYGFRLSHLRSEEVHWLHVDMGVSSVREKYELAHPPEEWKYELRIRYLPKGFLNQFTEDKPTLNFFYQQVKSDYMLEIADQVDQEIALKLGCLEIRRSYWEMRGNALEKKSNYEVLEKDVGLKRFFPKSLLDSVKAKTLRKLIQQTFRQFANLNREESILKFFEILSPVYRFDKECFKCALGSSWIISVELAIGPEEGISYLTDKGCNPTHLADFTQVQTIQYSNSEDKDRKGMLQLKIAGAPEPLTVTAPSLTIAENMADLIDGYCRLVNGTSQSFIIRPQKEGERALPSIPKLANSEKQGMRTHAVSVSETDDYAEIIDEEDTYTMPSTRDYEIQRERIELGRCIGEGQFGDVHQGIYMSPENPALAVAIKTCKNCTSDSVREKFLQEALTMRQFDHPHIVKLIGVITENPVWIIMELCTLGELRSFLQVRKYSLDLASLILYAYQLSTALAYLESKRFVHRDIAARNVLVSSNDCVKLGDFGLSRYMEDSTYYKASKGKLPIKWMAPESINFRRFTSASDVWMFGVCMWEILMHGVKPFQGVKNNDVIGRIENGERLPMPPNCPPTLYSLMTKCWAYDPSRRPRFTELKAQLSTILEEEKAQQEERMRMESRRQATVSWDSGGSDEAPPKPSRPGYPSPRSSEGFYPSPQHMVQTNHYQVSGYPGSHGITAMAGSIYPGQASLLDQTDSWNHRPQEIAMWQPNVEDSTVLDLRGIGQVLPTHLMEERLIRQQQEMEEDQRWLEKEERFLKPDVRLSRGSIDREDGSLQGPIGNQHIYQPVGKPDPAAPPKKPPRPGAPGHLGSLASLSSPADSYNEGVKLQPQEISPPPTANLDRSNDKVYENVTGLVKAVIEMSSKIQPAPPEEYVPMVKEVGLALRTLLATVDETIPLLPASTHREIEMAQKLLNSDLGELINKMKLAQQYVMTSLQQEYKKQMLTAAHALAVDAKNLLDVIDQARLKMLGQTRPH
Chain of Fibroblast growth factor 2 (Homo sapiens) (P09038 whole entry, looked up): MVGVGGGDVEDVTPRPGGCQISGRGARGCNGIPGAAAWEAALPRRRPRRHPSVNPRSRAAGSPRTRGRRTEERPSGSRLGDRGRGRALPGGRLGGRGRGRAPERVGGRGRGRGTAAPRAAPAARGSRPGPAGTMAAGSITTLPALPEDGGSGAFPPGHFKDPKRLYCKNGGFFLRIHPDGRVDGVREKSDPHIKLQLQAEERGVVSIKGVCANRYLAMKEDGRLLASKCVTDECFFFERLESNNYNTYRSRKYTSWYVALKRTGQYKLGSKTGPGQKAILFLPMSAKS

On to `C=CC[C@]1(C(=O)NCCN2CCOCC2)N=C(c2ccc(OCCCO)cc2)O[C@H]1c1ccccc1N=[N+]=[N-]`, for which the composite z-score in [1] worked out at 1.5; in experiment [2] it was 1.16; in experiment [3] it was 0.0147; in experiment [4], 0.772; in [5], 1.32; in [6] it was 0.931. Besides, the composite z-score in the experiment with Lefty1 was -0.367; in experiment [8], 0.455; in experiment [10], 0.038; in experiment [15], 1.23; in [16], 0.126; in the experiment with Torsin-1A (Homo sapiens) [17] it was 0.17. The results for the composite z-score (with Torsin-1A (Homo sapiens) [18]; in experiment [19]) were -0.0097 and 0.255, respectively. Also, the z-score in [7] is 0.98; in [9] it was -8.62 (active); in [11], -1.76 (inactive); in experiment [12], 0.672 (inactive); in experiment [13], 2.66 (inactive); in experiment [14], -1.37 (inactive).
Take `Cc1ccc(N2C(=O)c3ccccc3[C@@H](C(=O)NC(C)C)[C@@H]2c2ccc(CO)cc2)nc1`: the composite z-score was 0.621 in [1]; 0.708 in experiment [2]; -0.291 in experiment [3]; -0.756 in experiment [4]; 0.931 in experiment [5]; 1.55 in experiment [6]. In addition, the composite z-score in the experiment on Lefty1 is -0.362; in experiment [8], 0.692; in [10], 0.635; in experiment [15], -0.896; in experiment [16], -0.104; with Torsin-1A (Homo sapiens) [17] it was -1.73. Besides, the figures for the composite z-score (with Torsin-1A (Homo sapiens) [18]; in experiment [19]) were 2.08 and -0.473, respectively. Also, the z-score in experiment [7] is -1.05; in [9], 1.25 (inactive); in [11], -2.73 (inactive); in experiment [12], -1.83 (inactive); in experiment [13], 0.351 (inactive); in experiment [14], 0.807 (inactive).
As to `COc1ccc(C#Cc2ccc3c(c2)[C@]2(C(=O)N3)[C@H](C(=O)N3CCN(c4ncccn4)CC3)[C@H]3C(=O)O[C@H](c4ccccc4)[C@H](c4ccccc4)N3[C@@H]2c2ccc(O)cc2)cc1`, the composite z-score in [1] was found to be 0.658; in experiment [2] it was 1.2; in experiment [3] it was 0.392; in experiment [4] it was 0.972; in experiment [5] it was 1.2; in experiment [6], 0.485. The composite z-score in the experiment with Lefty1 is 0.884; in experiment [8], 0.4; in [10], 0.205; in experiment [15] it was 1.04; in experiment [16], 0.13; with Torsin-1A (Homo sapiens) [17] it was -0.0852. The composite z-score with Torsin-1A (Homo sapiens) [18] came out at 0.231; in experiment [19] it was 0.88. Further, the z-score is -0.799 in experiment [7]; -0.374 (inactive) in experiment [9]; -0.629 (inactive) in experiment [11]; -0.747 (inactive) in [12]; 0.775 (inactive) in experiment [13]; -0.612 (inactive) in experiment [14].
As for `COc1ccc([Si](C)(C)[C@H]2[C@H](CC(=O)N(CCO)Cc3ccccc3)O[C@@]3(C(=O)N(Cc4cccc(N5C(=O)c6cccc7cccc5c67)c4)c4ccccc43)[C@@H]2C)cc1`, the composite z-score in experiment [1] is 1.07; in experiment [2], 1.09; in experiment [3], 0.324; in [4], 0.281; in experiment [5] it was 0.76; in experiment [6] it was 1.27. Besides, the composite z-score in the experiment with Lefty1 is 0.834; in experiment [8] it was 0.862; in experiment [10] it was 0.353; in experiment [15], 0.544; in experiment [16], -0.101; with Torsin-1A (Homo sapiens) [17], 0.871. Further, the composite z-score with Torsin-1A (Homo sapiens) [18] stood at 0.27; in [19], 1.61. Besides, the z-score in [7] was -0.203; in experiment [9], -1.19 (inactive); in [11] it was -4.87 (inactive); in experiment [12] it was -0.188 (inactive); in experiment [13], 1.09 (inactive); in experiment [14], -1.14 (inactive).
As for `O=C1OCC=C[C@H]2OC34C=CCN(Cc5ccccc5)C(=O)[C@H]3N(CCCO)C(=O)[C@@H]4[C@@H]12` (stereo not given in full), the composite z-score in [1] is 2.26; in experiment [2], 0.374; in experiment [3], 1.14; in [4], -0.827; in experiment [5], 0.397; in experiment [6], -0.56. Further, the composite z-score in the experiment on Lefty1 is 1.12; in [8], -0.0711; in experiment [10], -0.312; in experiment [15], -0.707; in [16], 0.222; with Torsin-1A (Homo sapiens) [17], -0.667. For the same compound, the composite z-score in the experiment with Torsin-1A (Homo sapiens) [18] was -0.239; in experiment [19], 1.44. Also, the z-score is -0.63 in [7]; -0.241 (inactive) in experiment [9]; -2.33 (inactive) in experiment [11]; -1.04 (inactive) in experiment [12]; -0.899 (inactive) in experiment [13]; -0.59 (inactive) in experiment [14].
